The record followed here is PubChem BioAssay (Tox21).

Structures are written as SMILES. Values joined by “and” are separate entries in the source; they are usually repeats but may differ in a detail not shown here. Equal values may be shown once. Results filed as inconclusive are left out. A structure can be active in one record and inactive in another. Active and inactive are the calls of the source. The call rests on the fitted dose curve; in most records, active means well fitted curve in the direction sought with a large enough effect in the repeat runs; inconclusive means weak or mixed curves; inactive means no such curve, though single readings can be large; an effect the other way counts as inactive or inconclusive.

The nature of assay [1]: Human pregnane X receptor (PXR) small molecule agonists, qHTS cell viability counter screen (AID 1346977). Further: nearly all actives have a fitted effect of over 50% in size. Further: potency means the concentration at half of the fitted maximal effect. A digest of the protocol:
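Tox21 qHTS format; PXR-Luc HepG2, 2,000/well, charcoal-stripped FBS 5%. Cpd exposure 24hr. Read: CellTiter-Fluor fluorescence, multiplexed with luciferase.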
A general note: In qHTS, concentration-response curves come from the screen itself.

Assay [2] in a line: Caspase-3/7 induction in HepG2 cells by small molecules, qHTS assay (AID 1346978). Further: nearly all actives have a fitted effect of over 15% in size. The gist of the method:
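Wild-type HepG2 cells (2,000/well) were settled 5 h at 37 C, 5% CO2, then exposed to compounds in DMSO for 17 h. Caspase-3/7 activity was read by luminescence 30 min after adding Caspase-Glo 3/7 reagent at room temperature.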

Assay [3] in a line: Caspase-3/7 induction in CHO-K1 cells by small molecules, qHTS cell viability counter screen (AID 1346979). Further: nearly all actives have a fitted effect of over 35% in size. Further: potency means the concentration at half of the fitted maximal effect. A digest of the protocol: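 CellTiter-Fluor viability check, qHTS format: wild-type CHO-K1, 16hr compound treatment, 1hr reagent incubation, fluorescence read.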
Assay [4] can be described thus: Caspase-3/7 induction in CHO-K1 cells by small molecules, qHTS assay (AID 1346980). Further: nearly all actives have a fitted effect of over 15% in size. A digest of the protocol: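 Wild-type cells were seeded at 1,500 per well and settled 5 hr at 37 C, 5% CO2, then exposed to DMSO-dissolved compounds for 17 hr. Caspase-Glo 3/7 reagent was added, and luminescence was read after 30min at room temperature.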
A short description of assay [5]: Caspase-3/7 induction in HepG2 cells by small molecules, qHTS cell viability counter screen (AID 1346981). Further: nearly all actives have a fitted effect of over 30% in size. Further: potency means the concentration at half of the fitted maximal effect. A digest of the protocol:
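The parent HepG2 line is plated at 2,000 cells per well and rested 5 hr before compound pinning from DMSO stocks. Following a 16-hr treatment at 37 C, a fluorogenic live-cell substrate (CellTiter-Fluor) reports viability after 1 hr.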

The target of assay [6] is Nuclear receptor subfamily 1 group I member 2 (Homo sapiens) (UniProt O75469). As to the kind of experiment: Human pregnane X receptor (PXR) small molecule agonists, qHTS assay (AID 1346982). Further: nearly all actives have a fitted effect of over 35% in size. Further: potency means the concentration at half of the fitted maximal effect. A digest of the protocol: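 After plating in 5% charcoal-stripped FBS and a 5 hr rest, PXR-Luc HepG2 cells received compounds in DMSO. Following 24 hr at 37 C, ONE-Glo was added and light output read.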

For assay [7], the target named is Cytochrome P450 2D6 (Homo sapiens) (UniProt P10635). As to the kind of experiment: Cytochrome P450 Family 2 Subfamily D Member 6 (CYP2D6) small molecule antagonists: luciferase reporter qHTS assay (AID 1671196). Further: nearly all actives have a fitted effect of over 50% in size. Further: potency means the concentration at half of the fitted maximal effect. On activity change, negative = inhibition: series mostly up to about 120 µM. The gist of the method:
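Quantitative HTS of Tox21 chemicals against CYP2D6 using a luminescent proluciferin substrate. After NADPH addition, 1 h room-temperature reaction; luminescence recorded 20 min post detection reagent.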
A general note: A reporter such as luciferase makes a cellular process visible.

The target of assay [8] is Nuclear receptor subfamily 1 group I member 2 (Rattus norvegicus) (UniProt Q9R1A7). As to the kind of experiment: Rat pregnane X receptor (rPXR) activation by small molecules, qHTS assay (AID 1346983). Further: nearly all actives have a fitted effect of over 20% in size. Conditions: rPXR luciferase reporter cells, One-Glo luminescence, 24 h; max activation: stronger effect = higher value. A digest of the protocol:
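Cell-based rPXR luciferase reporter assay, 2,000 cells per well, rested 5hr at 37 C before compound addition in DMSO, then 24 hr at 37 C. One-Glo reagent was added and luminescence read after 30 min at room temperature.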

For assay [9], the target named is Nuclear receptor subfamily 1 group I member 2 (Homo sapiens) (UniProt O75469). In words: CYP3A4 induction through human pregnane X receptor (PXR) by small molecules, qHTS assay (AID 1346984). Further: nearly all actives have a fitted effect of over 40% in size. A digest of the protocol:
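Human PXR activation is tracked via CYP3A4 promoter-luciferase in DPX-2 (HepG2) cells. Compounds treat cells for 24hr at 37C, and luminescence is read after One-Glo.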

For assay [10] the target is unchanged. In words: Human pregnane X receptor (PXR) activation by small molecules, qHTS assay (AID 1346985). Further: nearly all actives have a fitted effect of over 40% in size. The gist of the method:
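DPX-2 cells (HepG2 co-transfected with a PXR response element and a CYP3A4-promoter luciferase construct) were seeded at 2,000 per well, rested 5 hr at 37C, then exposed to DMSO-dissolved compounds for 24 hr. Activation was read as luciferase luminescence.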
On the % scale 0 is the no-effect control and ±100 the full control effect.

Sequence of Cytochrome P450 2D6 (Homo sapiens) (P10635 whole entry, looked up): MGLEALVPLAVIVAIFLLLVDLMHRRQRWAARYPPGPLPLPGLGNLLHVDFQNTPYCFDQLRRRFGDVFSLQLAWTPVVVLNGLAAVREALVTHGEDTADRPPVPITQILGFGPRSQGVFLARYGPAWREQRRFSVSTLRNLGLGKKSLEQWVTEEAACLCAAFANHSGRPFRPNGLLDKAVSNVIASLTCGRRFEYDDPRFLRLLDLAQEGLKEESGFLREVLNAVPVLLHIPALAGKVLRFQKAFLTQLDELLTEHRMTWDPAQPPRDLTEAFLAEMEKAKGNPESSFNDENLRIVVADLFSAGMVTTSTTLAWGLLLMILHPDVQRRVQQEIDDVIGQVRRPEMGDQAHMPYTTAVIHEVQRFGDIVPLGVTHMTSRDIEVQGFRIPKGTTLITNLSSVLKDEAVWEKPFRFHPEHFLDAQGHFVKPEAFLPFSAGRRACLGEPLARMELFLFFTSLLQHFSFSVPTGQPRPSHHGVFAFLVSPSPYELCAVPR
Sequence of Nuclear receptor subfamily 1 group I member 2 (Rattus norvegicus) (Q9R1A7 whole entry, looked up): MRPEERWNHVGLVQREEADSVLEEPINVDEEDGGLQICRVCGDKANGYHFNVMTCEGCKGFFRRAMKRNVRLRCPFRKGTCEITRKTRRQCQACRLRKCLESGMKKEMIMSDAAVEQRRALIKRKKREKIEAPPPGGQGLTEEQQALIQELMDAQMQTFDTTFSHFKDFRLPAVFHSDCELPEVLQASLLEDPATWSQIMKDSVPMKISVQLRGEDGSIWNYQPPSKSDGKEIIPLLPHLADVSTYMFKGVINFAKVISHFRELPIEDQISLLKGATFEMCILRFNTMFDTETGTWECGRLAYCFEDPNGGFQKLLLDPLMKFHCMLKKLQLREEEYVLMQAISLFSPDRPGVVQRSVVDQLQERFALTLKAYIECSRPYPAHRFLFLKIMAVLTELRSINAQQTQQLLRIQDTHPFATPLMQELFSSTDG
Sequence of Nuclear receptor subfamily 1 group I member 2 (Homo sapiens) (O75469 whole entry, looked up): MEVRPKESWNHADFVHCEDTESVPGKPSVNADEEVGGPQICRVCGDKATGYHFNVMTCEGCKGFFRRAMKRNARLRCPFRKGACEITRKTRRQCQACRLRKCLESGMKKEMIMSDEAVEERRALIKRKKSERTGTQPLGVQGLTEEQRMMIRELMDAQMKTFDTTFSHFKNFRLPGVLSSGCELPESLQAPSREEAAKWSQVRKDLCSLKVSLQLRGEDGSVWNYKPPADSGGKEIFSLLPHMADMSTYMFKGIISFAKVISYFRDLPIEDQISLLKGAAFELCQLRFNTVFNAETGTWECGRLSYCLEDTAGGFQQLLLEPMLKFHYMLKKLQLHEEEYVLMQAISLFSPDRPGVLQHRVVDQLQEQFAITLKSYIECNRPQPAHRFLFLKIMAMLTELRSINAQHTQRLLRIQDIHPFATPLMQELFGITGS

As for `CN(C)c1cccc(O)c1`, the Potency result in assay [1], in [2], in assay [3], in assay [4] and in [5] was “inactive” each time. In addition, the Potency in assay [6] is 49.3 µM (active) and 54.5 µM (active); in assay [7], 40.5 µM (active).

In the case of `CCCCCCCCC`, the Potency entry in assay [1], in assay [2], in assay [3], in assay [4], in assay [5] and in assay [6] was “inactive” each time. The Potency result in [7] was “inactive”.

For the compound `CCCCOCCOCCOC(=O)CCCCC(=O)OCCOCCOCCCC`, the Potency result in assay [1], in [2], in assay [3], in assay [4], in [5] and in assay [6] was “inactive” throughout.

On to `CNC[C@H](O)[C@@H](O)[C@H](O)[C@H](O)CO`, for which the Potency result in assay [1], in [2], in assay [3], in assay [4], in assay [5] and in assay [6] was “inactive” throughout. The Potency entry in [7] was “inactive”. For the same compound, the max activation in assay [8] was -2.23% (inactive). In addition, the compound was classed as inactive in assay [9] and in [10].

As for `CC(=O)Nc1ccc(C(=O)O)cc1`, the Potency result in assay [1], in [2], in assay [3], in assay [4], in [5] and in [6] was “inactive” throughout. Also, the Potency entry in assay [7] was “inactive”. In [8], the max activation is -3.56% (inactive). In addition, the compound was classed as inactive in assay [9] and in assay [10].

Take `Nc1cc(-c2ccncc2)c[nH]c1=O`: the Potency entry in assay [1], in [2], in assay [3], in assay [4], in assay [5] and in assay [6] was “inactive” throughout. For the same compound, the max activation in [8] is -1.94% (inactive). For the same compound, the compound was classed as inactive in [9] and in [10]. Besides, the Potency in [7] is 31.7 µM (active) and 17.4 µM (active).

As for `O=S(=O)(O)CCS`, the Potency entry in assay [1], in assay [2], in assay [3], in [4], in assay [5] and in [6] was “inactive” throughout. Moreover, in [8], the max activation was -3.83% (inactive). Moreover, the call in [9] and in assay [10] was inactive. The Potency in [7] is 31.3 µM (active) and inactive.

With `Cc1cc(Cc2ccc(N)c(C)c2)ccc1N`, the Potency result in assay [1], in assay [2], in assay [3], in [4] and in [5] was “inactive” throughout. The Potency in assay [6] was 61.1 µM (active).

Turning to `CC1CC(OC(=O)c2ccccc2O)CC(C)(C)C1` (configuration not stated), the Potency entry in assay [1], in assay [2], in assay [3], in assay [4], in assay [5] and in assay [6] was “inactive” in each case. In assay [7], the Potency entry is “inactive”. For the same compound, the max activation in [8] is -1.96% (inactive). The result in assay [9] and in assay [10] was inactive.

On to `Nc1nc2ncc(CNc3ccc(C(=O)N[C@@H](CCC(=O)O)C(=O)O)cc3)nc2c(=O)[nH]1`, for which the Potency entry in [1], in assay [2], in assay [3], in assay [4], in assay [5] and in [6] was “inactive” each time. For the same compound, the Potency entry in [7] was “inactive”. For the same compound, the max activation in assay [8] is -0.844% (inactive). In addition, the outcome in assay [9] and in assay [10] was inactive.

For the compound `Oc1ccc2ccccc2c1`, the Potency entry in assay [1], in assay [2], in [3], in assay [4] and in assay [5] was “inactive” each time.

With `O=C(O)c1cc(-c2ccccc2)nc2ccccc12`, the Potency entry in assay [1], in [2], in assay [3], in assay [4], in assay [5] and in assay [6] was “inactive” throughout.

Take `NCCNCCNCCNCCN`: the Potency entry in assay [1], in assay [2], in [3], in [4], in assay [5] and in [6] was “inactive” throughout. The max activation in assay [8] was -4.35% (inactive). Also, the compound was called inactive in assay [9] and in assay [10]. In [7], the Potency is 63 µM (active). Further, the activity change, negative = inhibition in assay [7] is -26.4% [at 10.5 µM] (inactive).

With `CC1=C(CC(=O)O)c2cc(F)ccc2/C1=C\c1ccc(S(C)=O)cc1` (configuration not stated), the Potency entry in assay [1], in assay [2], in assay [3], in assay [4] and in [5] was “inactive” throughout. In addition, the Potency was 21.7 µM (active) and inactive in [6]; 35.6 µM (active) and 34.7 µM (active) in assay [7]. For the same compound, the max activation in [8] was -1.51% (inactive). Also, the outcome in assay [9] and in assay [10] was inactive.

In the case of `c1ccc2ccccc2c1`, the Potency entry in assay [1], in assay [2], in assay [3], in [4], in assay [5] and in assay [6] was “inactive” in each case. Moreover, the Potency entry in [7] is “inactive”. Besides, in assay [8], the max activation was -0.655% (inactive). Also, the compound was classed as inactive in assay [9] and in assay [10].

With `Cc1cc(NS(=O)(=O)c2ccc(N)cc2)no1`, the Potency result in assay [1], in [2], in assay [3], in [4] and in [5] was “inactive” each time.

For `NC(=O)/N=N/C(N)=O`, the Potency result in [1], in assay [2], in [3], in assay [4], in assay [5] and in [6] was “inactive” each time. The Potency result in [7] is “inactive”.

As to `Clc1cc(Cl)c(Cl)cc1Cl`, the Potency result in assay [1], in assay [2], in assay [3], in assay [4], in [5] and in assay [6] was “inactive” in each case. The Potency result in assay [7] was “inactive”.

With `Nc1c(S(=O)(=O)O)cc(Br)c2c1C(=O)c1ccccc1C2=O`, the Potency was 31.3 µM (active) and 27.3 µM (active) in assay [1]; 48.6 µM (active) in assay [3]; “inactive and 48.6 µM (active)” in [5]; “inactive and 48.6 µM (active)” in assay [6]. For the same compound, the Potency entry in assay [2], in assay [4] and in [7] was “inactive” throughout.

As to `CCOC(=O)/C=C\C(=O)OCC`, the Potency entry in [1], in assay [2], in [3], in [4], in assay [5] and in assay [6] was “inactive” throughout. The Potency result in assay [7] is “inactive”.

For `O=C(c1ccc(O)cc1)c1ccc(O)cc1O`, the Potency entry in [1], in assay [2], in assay [3], in [4] and in [5] was “inactive” in each case. Also, the Potency in [6] is 61.8 µM (active) and 48.6 µM (active); in assay [7], 36 µM (active) and 35.6 µM (active).

Regarding `OCC1CCCO1` (configuration not stated), the Potency result in assay [1], in [2], in [3], in assay [4], in [5] and in assay [6] was “inactive” in each case. Besides, the Potency result in assay [7] was “inactive”.

Consider `COCC(C)O` (configuration not stated), for which the Potency result in [1], in [2], in assay [3], in assay [4], in [5] and in [6] was “inactive” in each case. The Potency entry in assay [7] is “inactive”.
